This is a sample that favours compounds with a hit; in the whole collection about 19% have one here.
IL1B secr inh: inflammasome signaling inhibition, IL-1 beta readout | THP-1 LPS/ATP IL-1B secretion, AlphaLISA, 16 h; stronger effect = lower value | activity change, % at 57.5 µM | 360,000 tested, 4.7% active | AID 743279; in the data active = activity change below about -50%; inconclusive = mostly about -30% to -49%; also: % is scaled to controls: 0 for no effect and ±100 for the full control effect
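THP-1 cells pretreated 1 hr with compounds (up to 57.5 uM final), then stimulated with LPS (250 ng/mL final) plus ATP (1.25 mM final); secreted IL-1B measured by AlphaLISA after 16 hr, decreased signal indicating inhibition.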
HepG2 tox: HepG2 cytotoxicity, counter-screen for TGF-b inhibitors; HepG2 CAGA-GFP viability, ATP luminescence, 18 h; 410,000 tested, 0.76% active; Potency, µM (titrated, usually from 46.1 µM), for the others: at the top dose activity change, negative = cytotoxicity, usual class: cytotoxic; AID 588856; also: potency is read from the fitted curve at half-maximal effect
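CellTiter-Glo luminescence gave cytotoxicity after 18 hours at 37 degrees C. The cells were HepG2 CAGA-GFP in 1% FBS DMEM, stimulated with 500 pg/mL TGF-beta after compound addition. %Activity was normalised to no-cell wells (complete cell-killing) and DMSO (no toxicity), and curves were fitted and classified.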
TDP1 cell CPT: DT40-hTDP1 cell growth loss with CPT. chicken DT40 Tdp1-/-;hTDP1 cells + 20 nM CPT, ATP luminescence, 48 h. Potency, µM (top dose mostly 46.2 µM), for the others: at the highest dose activity change, negative = growth inhibition, usual class: inhibitors. 420,000 tested, 12% active; also: potency is read from the fitted curve at half-maximal effect; % is scaled to controls: 0 for no effect and ±100 for the full control effect; nearly all actives have a fitted effect of over 55% in size
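Cell growth measured by CellTiter-Glo luminescence after a minimum 48 h, 37 C compound exposure with 20 nM CPT in Tdp1-knockout DT40 cells stably expressing hTDP1, seeded 400/well; qHTS titration format.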
ASM inhibitor: human S-ASM enzyme inhibition. P17405. placental ASM, HMU-PC fluorogenic substrate, 60 min. Potency, µM (highest dose often 57.5 µM), inactives show at the top dose activity change, negative = inhibition, actives largely listed as inhibitors. 340,000 tested, 0.006% active. AID 504937; also: potency is read from the fitted curve at half-maximal effect
Target sequence (P17405 47-631 limits assumed): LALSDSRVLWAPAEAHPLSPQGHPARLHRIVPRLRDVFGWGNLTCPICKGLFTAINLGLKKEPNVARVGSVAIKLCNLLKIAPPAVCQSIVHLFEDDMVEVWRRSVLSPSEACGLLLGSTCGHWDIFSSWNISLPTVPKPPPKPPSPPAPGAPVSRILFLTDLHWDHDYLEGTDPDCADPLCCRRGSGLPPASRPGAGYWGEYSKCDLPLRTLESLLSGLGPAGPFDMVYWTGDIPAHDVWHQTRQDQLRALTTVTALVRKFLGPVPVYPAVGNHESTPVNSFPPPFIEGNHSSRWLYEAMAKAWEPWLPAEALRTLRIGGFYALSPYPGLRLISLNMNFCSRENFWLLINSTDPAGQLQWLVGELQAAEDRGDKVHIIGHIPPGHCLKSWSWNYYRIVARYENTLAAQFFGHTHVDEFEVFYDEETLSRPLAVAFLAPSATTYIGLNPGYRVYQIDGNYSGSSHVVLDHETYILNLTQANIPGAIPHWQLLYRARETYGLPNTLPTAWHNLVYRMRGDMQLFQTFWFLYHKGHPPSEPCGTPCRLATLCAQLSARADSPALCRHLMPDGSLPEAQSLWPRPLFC
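qHTS format. ASM enzyme prepared from human placenta hydrolyses the fluorogenic substrate HMU-PC0 (9 uM final) over 60 min at 37 °C after a 10 min compound preincubation.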
TDP1 cell noCPT: qHTS for Inhibitors of human tyrosyl-DNA phosphodiesterase 1 (TDP1): qHTS in cells in absence of CPT | DT40 Tdp1-/- hTDP1 cells, no CPT, ATP luminescence, 48 h | Potency, µM (series often up to 46.2 µM), for the others: at the top dose activity change, negative = growth inhibition, usual class: inhibitors | 420,000 tested, 15% active | AID 686978, 2013; also: potency is read from the fitted curve at half-maximal effect; % is scaled to controls: 0 for no effect and ±100 for the full control effect; nearly all actives have a fitted effect of over 55% in size
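Growth kinetics read by CellTiter-Glo luminescence after ≥48 hr at 37 °C. Cells: DT40 Tdp1-/- stably carrying human TDP1, 400 per well, compound exposure in the absence of CPT (DMSO vehicle).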
TGFb inhibitor: TGF-b pathway inhibition; HepG2 CAGA-GFP TGF-b/SMAD3 reporter, GFP fluorescence, 18 h; TGF-beta stimulated, 500 pg/mL final; Potency, µM (highest dose often 46.1 µM), inactives show at the highest dose activity, negative = inhibition, usual class: inhibitors; 410,000 tested, 1.2% active; AID 588855; also: potency is read from the fitted curve at half-maximal effect; % is scaled to controls: 0 for no effect and ±100 for the full control effect; nearly all actives have a fitted effect of over 65% in size
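Inhibition was scored as loss of TGF-beta-induced (500 pg/mL final, 18 hours, 37 degrees C) GFP in HEPG2 cells carrying a CAGA-GFP reporter, in DMEM with 1% FBS. Well GFP was summed per cell; Activity was normalised to unstimulated and stimulated DMSO wells, then concentration-response fitting.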
The depositor's hits bear a star; ? = inconclusive; / = no result given; [ ] = dose if it differs, or a comment. Unless noted, calls follow the shape of the dose curve; as a rule, active = well fitted curve in the direction sought with a large enough effect; inconclusive = small, poorly fitted or top-dose-only effect, or another doubt; inactive = no such curve, though single readings can be large; an effect the other way counts as inactive or inconclusive.

SMILES	IL1B secr inh	HepG2 tox	TDP1 cell CPT	ASM inhibitor	TDP1 cell noCPT	TGFb inhibitor
Cc1ccc(N/C=C/C(=O)c2sc(-c3ccccc3)nc2C)cc1	-5.5	3.9%	?	-19.7%	23.1µM*	5.1%
CCc1ccc2nc(Nc3nc(COC)cc(=O)[nH]3)nc(C)c2c1	?	-12.6%	9.2µM*	-7.1%	23.1µM*	0.8%
c1ccc2c(C3OCC4(CCCCC4)CO3)cccc2c1	54.7	-28.5%	-20.9%	/	?	0.2%
CCOC(=O)c1c(C)[nH]c(C)c1C(=O)COC(=O)/C=C/c1ccc(OC(F)F)cc1	-54.2*	-9.9%	?	-7.6%	?	?
CC1=C(/C=C/C(C)=C/C=C/C(C)=C/C(=O)O)C(C)(C)CCC1	50.6	-9.2%	?	-2.4%	?	-4.0%
O=C1CC(N2CCC(O)CC2)C(=O)N1c1ccc(Br)cc1 (configuration not stated)	0.0	25.9%	?	-0.6%	?	0.0%
CC(=O)N1Cc2cc(C(=O)NCC(F)(F)F)nc(-c3cccc(-c4cc5ccccc5o4)c3)c2[C@H]1CCO	4.3	/	?	/	-29.7%	/
O=C1CCC[C@@H]2C[C@@]3(C[C@@H]4CCN1[C@H]24)Nc1cc(Cl)ccc1NC3=NC1CCCCC1	23.3	-0.3%	?	-0.6%	?	?
CC(C)C(NC(=O)c1ccccc1)C(=O)OCn1nnc2ccccc2c1=O (configuration not stated)	2.8	18.5%	-23.9%	-2.6%	-18.4%	9.9%
O=C(c1ccc2ccccc2c1)N1CCc2ccccc21	21.2	-7.0%	11.8%	-6.4%	-10.8%	-1.4%
Cc1ccc(CNCCCSc2ncccn2)cc1	21.0	-0.8%	-6.7%	2.7%	-25.6%	5.4%
COc1ccccc1NC(=O)Nc1nc(CC(=O)N2CCN(c3ccccc3OC)CC2)cs1	-56.1*	40.1%	20.6µM*	-9.2%	13µM*	-6.7%
CCC(=O)Nc1nnc(S(=O)(=O)N(C)c2cc(C)cc(C)c2)s1	3.5	0.7%	-0.9%	3.0%	-9.3%	-6.7%
Cc1nc2cc(NC(=O)[C@@H]3C[C@@H](Sc4ccccn4)CN3Cc3ccccc3)ccc2s1	/	/	5.4%[9.04 µM]	/	-10.2%	/
CC(=O)c1cccc(S(=O)(=O)N2CCC(C(=O)O)(c3ccccc3)CC2)c1	-9.8	-38.0%	-7.7%	-2.9%	?	?
COc1ccc(C(CC(=O)c2ccccc2)C2CCCCC2=O)cc1 (configuration not stated)	-2.9	-33.3%	16.4µM*	-4.6%	-28.7%	-27.7%
Cc1ccc(NC(=O)CCN2C(=O)NC3(CCCC3)C2=O)c(C)c1	-13.5	-22.9%	-1.7%	3.5%	3.26µM*	-11.6%
COc1ccc(CCN2C(=O)c3[nH]nc(-c4ccccc4O)c3C2c2ccccc2)cc1OC (configuration not stated)	?	-5.9%	18.4µM*	0.0%	20.6µM*	?
Cc1csc(NC(=O)CCSCCc2ccccn2)n1	2.9	-35.4%	?	2.9%	-19.0%	-16.4%
CC(C)(C)c1ccc(NC(=O)c2cc[n+]([O-])cc2)cc1	10.9	-21.4%	-12.6%	?	?	-26.7%
O=C(c1ccccc1)C1CC=CCC1C(=O)c1ccccc1 (configuration not stated)	-15.8	-7.1%	-21.6%	0.6%	-27.4%	0.2%
COc1ccc(-n2ncc(S(=O)(=O)c3ccccc3)c2-c2ccc(Cl)cc2)cc1	?	2.6%	25.9µM*	-20.1%	20.6µM*	-37.6%
C=CCNc1ccccc1S(=O)(=O)NCc1ccccc1	18.1	-10.0%	?	-7.6%	-13.1%	?
CCN(c1ccccc1)S(=O)(=O)c1cccc(C(=O)NCC(c2cccs2)N2CCOCC2)c1 (configuration not stated)	?	2.6%	20.6µM*	2.1%	?	-5.2%
Cc1ccccc1C(=O)n1nc(-c2ccco2)nc1NCc1cccs1	/	6.0%	13µM*	/	?	36.2%
SMILES	IL1B secr inh	HepG2 tox	TDP1 cell CPT	ASM inhibitor	TDP1 cell noCPT	TGFb inhibitor
COc1ccc(OCCN(C)C(=O)c2cccc(S(=O)(=O)N(C)c3ccccc3)c2)cc1	?	-4.4%	11.6µM*	-1.4%	18.4µM*	?
CCOc1ccc(N2CC(NC(=O)/C=C\c3ccc4c(c3)OCO4)CC2=O)cc1 (configuration not stated)	/	5.8%	-16.9%	/	1.9%	-1.0%
COc1ccc(NC(=O)C2C(c3ccccc3)C2(Cl)Cl)c(OC)c1 (configuration not stated)	?	-5.5%	-29.1%	-5.7%	?	?
Cc1ccc2c(c1)CN(CCNC(=O)c1cccc(Cn3cccn3)c1)CC(C)O2 (configuration not stated)	/	/	4.3%[9.04 µM]	/	-0.8%	/
CC(C)Oc1cc(F)ccc1-c1cc(C(=O)Nc2ccc(C(C)C)cc2)[nH]n1	5.0	-16.8%	18.4µM*	/	14.6µM*	2.7%
CN(C)S(=O)(=O)n1cc(/C=C(\NC(=O)c2ccccc2)C(=O)N2CCCCC2)c2ccccc21	-13.3	2.5%	23.1µM*	/	18.4µM*	-20.9%
COc1ccc(NC(=O)c2c(C)oc3ccc(O)c(CN4CCN(Cc5ccccc5)CC4)c23)cc1	/	-32.5%	20.6µM*	/	11.6µM*	?
COc1ccccc1CNC(=O)COC(=O)c1cccc(S(=O)(=O)N2CCCCC2)c1	3.3	-1.2%	0.9%	5.7%	2.0%	12.3%
Cc1ccc(C)n1-c1c(C(=O)NCCCN2CCN(c3ccc(F)cc3)CC2)sc2ncccc12	/	-32.7%	20.6µM*	/	?	?
O=C(COc1ccccc1)N1CCc2ccccc21	0.0	4.1%	-1.6%	0.2%	?	-6.0%
COc1ccccc1C(=O)Nc1ccc2c(c1)CN(Cc1cnc(C)s1)CC2	-20.5	-23.2%	?	9.1%	?	-21.6%
O=C(Sc1ccc(Cl)cc1)c1cccc(Cn2cc(C(F)(F)F)ccc2=O)c1	19.7	-0.4%	18.4µM*	?	16.4µM*	5.2%
Cc1ccc(CN2CCN(Cc3ccc(C)s3)CC2CCO)cc1 (configuration not stated)	-1.0	0.7%	-20.9%	3.0%	-21.5%	6.8%
CCC(CC)C(=O)Nc1cccc(C(=O)Nc2ccc(S(N)(=O)=O)cc2)c1	8.7	-2.0%	-6.3%	-2.0%	-10.6%	1.3%
CC1(c2ccc(Cl)cc2)NC(=S)N2C1NC(=S)N2c1ccccc1 (configuration not stated)	?	8.4%	-10.9%	?	-29.0%	-17.1%

Screening results: PubChem BioAssay, National Center for Advancing Translational Sciences (NCATS)
